Test systems include SR leukemia; RPMI-8226 leukemia; OVCAR-8 ovarian; OVCAR-5 ovarian; OVCAR-4 ovarian; SK-OV-3 ovarian; IGROV1 ovarian; OVCAR-3 ovarian; HS 578T breast; NCI/ADR-RES ovarian; T-47D breast; BT-549 breast; MDA-MB-435 melanoma; SW-620 colon; MCF7 breast; HCT-116 colon; HCC-2998 colon; KM12 colon.
What all share (assay): NCI-60 one-dose screen, 48 h (100 = growth as untreated, 0 = no growth, -100 = all killed)
Common to all, as to conditions: 10 µM unless noted

The text below walks through data of PubChem BioAssay (NCI).

The panel holds about 83,000 compounds, 20% with a hit somewhere; the sample as a whole holds those more often.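 Testing used 96-well plates and a 48-hour single-concentration exposure. Example: -40 means 40% of the starting cells died.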 Unmarked numbers belong to inactive results. Activity calls are given as the source filed them. How the source made its calls: active means growth percent below 10; inactive means the rest.

`COc1ccc2c(c1)OC1=C(C(=O)OC1)C2c1cc(OC)c2c(c1)OCCO2` (centres undefined): the growth was 27.3% in the assay with SR leukemia; 25% with RPMI-8226 leukemia; 20.7% with OVCAR-8 ovarian; 32.4% in the assay with OVCAR-5 ovarian; 48% with OVCAR-4 ovarian; -2.33% (active) in the assay with SK-OV-3 ovarian. The growth with IGROV1 ovarian was 19.3%; in the assay with OVCAR-3 ovarian, -30.4% (active); in the assay with HS 578T breast it was 29.6%; in the assay on NCI/ADR-RES ovarian it was 13.9%; in the assay on T-47D breast it was 60.2%; in the assay with BT-549 breast, 24.6%. The growth was -18.1% (active) in the assay on MDA-MB-435 melanoma; 24.6% in the assay on SW-620 colon; 10.3% with MCF7 breast; 4.09% (active) in the assay on HCT-116 colon; 23% with HCC-2998 colon; 2.33% (active) in the assay on KM12 colon.
On to `CCCCCCCCCCCCCCCC1=NCCN1`, for which the growth in the assay on SR leukemia was -44.9% (active); in the assay with RPMI-8226 leukemia it was 40.8%; in the assay with OVCAR-8 ovarian, 84.5%; with OVCAR-5 ovarian, 69%; in the assay on OVCAR-4 ovarian, 78%; in the assay on SK-OV-3 ovarian, 99.2%. Moreover, the growth with IGROV1 ovarian is 42.3%; in the assay with OVCAR-3 ovarian, 77%; with HS 578T breast, 84.4%; in the assay with NCI/ADR-RES ovarian it was 75.4%; in the assay on T-47D breast, -15.4% (active); in the assay on BT-549 breast it was 98%. For the same compound, the growth in the assay with MDA-MB-435 melanoma was 0.615% (active); in the assay on SW-620 colon, 7.4% (active); in the assay on MCF7 breast it was 32%; in the assay on HCT-116 colon, 34.6%; in the assay with HCC-2998 colon, 73.8%; with KM12 colon it was 64.1%.
On to `CC1OC(n2c3ccccc3c3c4c(c5c6ccccc6[nH]c5c32)C(=O)N(CCN[C@H]2CCC[C@@H]2N)C4=O)CC(O)C1O` (some centres undefined), for which the growth in the assay on SR leukemia was -1.11% (active); in the assay with RPMI-8226 leukemia, 4.77% (active); with OVCAR-8 ovarian it was 27.7%; in the assay with OVCAR-5 ovarian it was 80.4%; in the assay on OVCAR-4 ovarian, 34.9%; in the assay with SK-OV-3 ovarian, 40.7%. The growth is 36.4% with IGROV1 ovarian; 52.7% in the assay on OVCAR-3 ovarian; 52.3% in the assay with HS 578T breast; 88.2% with NCI/ADR-RES ovarian; 29% in the assay on T-47D breast; 46.9% in the assay on BT-549 breast. In addition, the growth was 29.2% with MDA-MB-435 melanoma; 17.4% in the assay on SW-620 colon; 6.49% (active) with MCF7 breast; 24.6% in the assay on HCT-116 colon; 17% in the assay with HCC-2998 colon; 20.2% in the assay on KM12 colon.
